# Reference: the supplement of paper PMC13380429
# Values without a mark were called inactive.
# Tested on: Vero E6 infected with SARS-CoV-2
# Test: inhibition of SARS-CoV-2 cytopathic effect; higher = more antiviral protection, active = above 15
# Details: 10000 nM; 48 h
row,Structure (SMILES),inhibition of SARS-CoV-2 cytopathic effect
1,O=C(O)COc1ccc(/C=C2\SC(=O)NC2=O)cc1,-0.64%
2,O=S(=O)(c1cccc2cnccc12)N1CCCNCC1 [fasudil],-5.91%
3,Cc1ccc(C(=O)c2cc(O)c(O)c([N+](=O)[O-])c2)cc1 [tolcapone],1.15%
4,CN(C)[C@@H]1C(O)=C(C(N)=O)C(=O)[C@@]2(O)C(O)=C3C(=O)c4c(O)cccc4[C@@](C)(O)[C@H]3[C@H](O)[C@@H]12 [oxytetracycline],-0.98%
5,O=C(O)C[CH2][Ge](=[O])[O][Ge](=[O])[CH2]CC(=O)O [propagermanium],-2.33%
6,C[C@H]1CCC/C=C/[C@@H]2C[C@H](O)C[C@H]2[C@H](O)/C=C/C(=O)O1 [brefeldin-A],-4.89%
7,COc1ccccc1Oc1c(NS(=O)(=O)c2ccc(C(C)(C)C)cc2)nc(-c2ncccn2)nc1OCCO [bosentan],-1.84%
8,CN1CCN(c2ccc3[nH]c(-c4ccc5[nH]c(-c6ccc(O)cc6)nc5c4)nc3c2)CC1 [pibenzimol],4.07%
9,CC(C)c1ccc(CC(=O)N2CCC[C@@H](c3cccc(OC(C)(C)C(=O)O)c3)C2)cc1,-0.15%
10,N#Cc1ccc(N2N=C3c4ccc(C(=O)O)cc4CC[C@@H]3[C@@H]2C2CCCC2)cc1Cl,10.2%
11,O=S(=O)(NCC1CC1)c1ccc(Nc2nccc(N3CCCc4cc(O)ccc43)n2)cc1 [pyrintegrin],36% (active)
12,CS(=O)(=O)CCNCc1nc(-c2ccc3ncnc(Nc4ccc(OCc5cccc(F)c5)c(Cl)c4)c3c2)cs1,-4.14%
13,CCN(CCO)CCCC(C)Nc1ccnc2cc(Cl)ccc12 (centres undefined) [hydroxychloroquine],-0.85%
14,Cc1cc(Nc2ncc(Cl)c(Nc3ccccc3S(=O)(=O)C(C)C)n2)c(OC(C)C)cc1C1CCNCC1 [ceritinib],58.8% (active)
15,CNC[C@H](O)c1cccc(O)c1 [phenylephrine],-0.09%
16,NCCCCCC(O)(P(=O)(O)O)P(=O)(O)O [neridronic-acid],3.47%
17,CC(C)OC(=O)[C@H](C)N[P@](=O)(CO[C@H](C)Cn1cnc2c(N)ncnc21)Oc1ccccc1 [tenofovir-alafenamide],3.48%
18,c1ccc2c(c1)sc1ccccc12 [dibenzothiophene],0.68%
19,CC(C)Nc1nc2cc(Cl)c(Cl)cc2n1[C@H]1O[C@@H](CO)[C@H](O)[C@@H]1O [maribavir],-2.15%
20,Cc1cc(-c2cc(O)ccc2Cl)cc2nnc(Nc3ccc(OCCN4CCCC4)cc3)nc12,-21.4%

row,Structure (SMILES),inhibition of SARS-CoV-2 cytopathic effect
1,CCn1c(=O)c(-c2ccc(Cl)cc2Cl)cc2cnc(Nc3ccc(N4CCNCC4)c(F)c3)nc21,-4.65%
2,CC=C1C(=O)C[C@H]2[C@@H]3CCC4=CC(=O)CC[C@]4(C)[C@H]3CC[C@]12C,4.3%
3,COc1cc(Nc2nc3ccccc3nc2NS(=O)(=O)c2ccc(NC(=O)c3ccc(C)c(OC)c3)cc2)cc(OC)c1,0.57%
4,C[C@]12C[C@H](O)[C@H]3[C@@H](CCC4=CC(=O)CC[C@@]43C)[C@@H]1CC[C@@H]2C(=O)CO [corticosterone],0.43%
5,O=[N+]([O-])O[C@H]1CO[C@H]2[C@@H]1OC[C@H]2O[N+](=O)[O-] [isosorbide-dinitrate],3.34%
6,Cc1noc2c1-c1ccccc1C(c1ccc(Cl)cc1)=N[C@H]2CC(N)=O,-11.1%
7,CCN1CCN(Cc2ccc(Nc3ncc(F)c(-c4cc(F)c5nc(C)n(C(C)C)c5c4)n3)nc2)CC1 [abemaciclib],12.3%
8,NS(=O)(=O)c1ccc(-n2nc(C(F)(F)F)cc2-c2ccc(Cl)cc2)cc1,-0.38%
9,COC(=O)C1=C(C)N(C)C(C)=C(C(=O)OC)C1c1ccc(C(F)(F)F)cc1,8.02%
10,Cn1cnc2c(NCc3ccccc3)nc(NCCO)nc21 [olomoucine],-0.63%
11,CCN(CC)CCNc1ccc(CO)c2sc3ccccc3c(=O)c12 [hycanthone],0.99%
12,C[C@H](Cc1cc2c(c(C(N)=O)c1)N(CCCO)CC2)NCCOc1ccccc1OCC(F)(F)F [silodosin],3.11%
13,OC[C@@H](O)[C@@H](O)[C@@H](O)CO [ribitol],1.14%
14,Oc1cc2c(cc1O)CN(C(=S)NCCc1ccc(Cl)cc1)CCC2 [capsazepine],3.42%
15,Cc1cc(C)c(S(=O)(=O)n2cc(C)cc2C)c(C)c1,-1.17%
16,COc1ccc(-c2ccc3c(N4CCOC[C@@H]4C)nc(N4CCOC[C@@H]4C)nc3n2)cc1CO,-6.56%
17,C=C1c2cccc(O)c2C(=O)C2=C(O)[C@]3(O)C(=O)C(C(N)=O)=C(O)[C@@H](N(C)C)[C@@H]3[C@@H](O)[C@H]12 [methacycline],2.34%
18,Cc1cc(-c2cc(OC(=O)c3ccccc3)ccc2Cl)cc2nnc(Nc3ccc(OCCN4CCCC4)cc3)nc12,2.17%
19,CO[C@@H]1COCC[C@@H]1N[C@@H]1CC[C@@](C(=O)N2CCc3ncc(C(F)(F)F)cc3C2)(C(C)C)C1,-5.58%
